Screens as filed in PubChem BioAssay.
Rows were chosen to be rich in hits. Some 3.7% of all compounds tested hit in one or more screens of this group.
B2AR arrestin ag = qHTS assay of beta-arrestin-biased ligands of beta2-adrenergic receptor: NCGC Sytravon Library Screen; HTLA Tango cells, beta-arrestin recruitment, luciferase luminescence, 18 h; 44,000 tested, under 10 active; Potency, µM (titrated, usually from 46.1 µM), usual class: activators;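 also: potency is read from the fitted curve at half-maximal effect; 0% = DMSO and full agonism = EC100 isoproterenol or metaproterenol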
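Luminescence read-out: arrestin recruitment to recombinant beta2-AR releases tTA, inducing luciferase. Cells exposed 18 hr at 37 degrees C to up to 46 microM compound; %Activity from corrected signal, concentration-response curves classified by r2, magnitude and efficacy.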
FH mod = Identification of activators of human fumarate hydratase by quantitative high-throughput screening. FH coupled MDH/diaphorase resazurin fluorescence, 15 min. Potency, µM (series often up to 79.9 µM), without a hit: at the highest dose activity change, negative = inhibition, hits mostly inhibitors. 54,000 compounds, 0.22% hits; also: potency is read from the fitted curve at half-maximal effect; % is scaled to controls: 0 for no effect and ±100 for the full control effect; the screen sought activators but most active calls are inhibition curves; nearly all actives have a fitted effect of over 45% in size
Target sequence (P07954 whole entry, looked up): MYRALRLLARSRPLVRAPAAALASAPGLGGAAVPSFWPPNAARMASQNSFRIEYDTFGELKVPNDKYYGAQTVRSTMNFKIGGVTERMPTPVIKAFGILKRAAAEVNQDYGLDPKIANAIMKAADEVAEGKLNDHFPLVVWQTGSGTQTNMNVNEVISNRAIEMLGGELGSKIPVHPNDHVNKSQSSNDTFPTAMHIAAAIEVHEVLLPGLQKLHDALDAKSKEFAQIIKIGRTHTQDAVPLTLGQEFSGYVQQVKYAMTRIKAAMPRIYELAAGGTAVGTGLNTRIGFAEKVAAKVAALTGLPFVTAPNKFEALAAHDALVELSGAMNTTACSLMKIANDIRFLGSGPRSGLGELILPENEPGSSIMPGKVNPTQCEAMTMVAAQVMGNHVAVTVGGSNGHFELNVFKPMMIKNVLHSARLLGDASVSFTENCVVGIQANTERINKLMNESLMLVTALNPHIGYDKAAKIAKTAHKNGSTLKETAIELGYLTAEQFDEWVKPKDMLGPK
TSG101-PTAP inh = qHTS Validation Assay for Inhibitors of HIV-1 Budding by Blocking the Interaction of PTAP/TSG101: Sytravon Library Screen | Tumor susceptibility gene 101 protein (Homo sapiens), Q99816 | Fluorescence polarization, FITC-PTAP peptide/Tsg101, 20 min | 44,000 tested, under 10 active | Potency, µM (doses to about 115 µM), usual class: inhibitors; also: potency is read from the fitted curve at half-maximal effect; 0% is about no effect
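FITC-labeled PTAP peptide (50 nM final) binding to Tsg101 binding domain (10 uM final) read by fluorescence polarization after 20 min at r.t. in HEPES pH 7.5 buffer. Actives by CRC class, <25 µM.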
GALK inhibitor = qHTS Assay for Inhibitors of Human Galactokinase (GALK): NCGC Sytravon Library Screen. P51570. recombinant GALK, Kinase-Glo ATP luminescence, 1 h. Potency, µM (doses to about 57.5 µM), for inactives: at the top dose activity, negative = inhibition, most hits filed as inhibitors. 44,000 tested, under 10 active;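 also: plate controls were full GALK reaction for no effect and reaction lacking GALK for full effect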
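5 nM GALK with 35 µM ATP and 100 µM galactose in HEPES pH 8.0, MgCl2, NaCl, DTT, BSA; 1 h RT reaction, remaining ATP detected by Kinase-Glo Plus luminescence after 10 min; qHTS concentration series.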
GPR32 ag = qHTS for Agonists of Human Resolvin D1 Receptor DRV1; Probable G-protein coupled receptor 32 (Homo sapiens), O75388; CHO-K1 GPR32 beta-arrestin PathHunter luminescence, 90 min; zero percent set by DMSO-only wells; activation, % at 76.9 µM; 48,000 compounds, 2.5% hits; AID 1346428, 2018;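 active = activation of at least 60% and not above a set upper limit, about 1 call in 100 departs from these limits; inconclusive = activation of 40% to 60%, or above that upper limit; inactive = activation under 40%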; also: 0% is about no effect
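Agonism was scored by beta-Gal fragment complementation (chemiluminescent read, 1 h detection at ambient temperature) reporting beta-arrestin binding to GPR32 in engineered CHO-K1 cells. Compound treatment lasted 90 min at 37 C, normalized to a DMSO basal control.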
NTMT1 inh = Primary qHTS for Inhibitors of N-terminal methyltransferase 1 (NTMT1): MTaseGlo Assay | N-terminal Xaa-Pro-Lys N-methyltransferase 1 (Homo sapiens), Q9BV86 | NTMT1 MTase-Glo SAH luminescence, purified enzyme | Potency, µM (highest dose often 114 µM), without a hit: top-dose activity change, negative = inhibition, hits mostly inhibitors | 59,000 compounds, 2.5% hits;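 also: potency is read from the fitted curve at half-maximal effect; plate controls were DMSO vehicle for no effect and no enzyme for full effect; nearly all actives have a fitted effect of over 65% in size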
Target sequence (Q9BV86 whole entry, looked up): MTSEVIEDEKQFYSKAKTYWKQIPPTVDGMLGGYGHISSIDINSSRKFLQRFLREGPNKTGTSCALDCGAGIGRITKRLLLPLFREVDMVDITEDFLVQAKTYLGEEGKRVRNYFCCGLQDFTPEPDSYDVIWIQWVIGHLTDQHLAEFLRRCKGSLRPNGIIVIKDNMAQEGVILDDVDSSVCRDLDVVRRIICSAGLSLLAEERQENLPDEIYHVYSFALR
* marks the source's active call; other numbers are inactive results; i = inactive; ? = inconclusive; . = no result shown; ! = repeats disagree; [ ] = another dose, or the depositor's remark. Unless noted, calls follow the shape of the dose curve; as a rule, active = well fitted curve in the direction sought with a large enough effect; inconclusive = small, poorly fitted or top-dose-only effect, or another doubt; inactive = no such curve, though single readings can be large; an effect the other way counts as inactive or inconclusive.

SMILES	B2AR arrestin ag	FH mod	TSG101-PTAP inh	GALK inhibitor	GPR32 ag	NTMT1 inh
CC(=O)c1ccc(NS(=O)(=O)c2ccc3c(c2)NC(=O)CCS3)cc1	i	0%	i	-1%	-10	11%
Cc1cc(=O)n(CC(=O)N2CCN(c3ccc(F)cc3)CC2)c2c1c(C)nn2C	i	-5%	i	0%	71*	-12%
Cc1ccc(C(Nc2ccccn2)c2ccc3cccnc3c2O)cc1 (centres undefined)	i	14%	i	0%	?	10%
COc1cccc(-c2cc(C(=O)NCc3ccccc3)no2)c1	i	.	i	4%	34	.
CN(C)c1ccc(Nc2c3ccc(NC(=O)CCN4CCCC4)cc3nc3cc(NC(=O)CCN4CCCC4)ccc23)cc1	.	-7%	.	.	.	6.3µM*
Nc1ncnc2c1c(-c1cccc(OCc3ccccc3)c1)cn2C1CC(CN2CCCC2)C1 (centres undefined)	.	-3%	.	.	.	13µM*
O=C(Nc1ccc(F)c(C(F)(F)F)c1)Nc1ccc(-c2ccncc2)s1	.	.	.	.	.	0%[57.5 µM]
CCOc1ccc(NS(=O)(=O)c2ccc3c(c2)NC(=O)CCS3)cc1	i	-9%	i	0%	75*	-16%
COc1ccc(C2Nc3ccccc3C(=O)N2Cc2ccccc2OC)cc1COc1c(C)cc(NC(C)=O)cc1C (centres undefined)	.	.	.	.	.	10%
CCc1ccc(CN2CCc3nc(Nc4ccc5c(c4)OCCO5)ncc3C2)cc1	i	?	i	2%	-22	89µM*
O=C(CN1CCN(Cc2ccc(F)cc2Cl)C1=O)NCCc1ccc(Cl)cc1	i	-7%	i	3%	44	3%
CCCCCCCCCCCCCC#CC(=O)[C@@H]1COC(C)(C)N1C(=O)OC(C)(C)C	.	0%	.	.	.	-4%
O=C(CSc1cn(CCNC(=O)c2cccc(C(F)(F)F)c2)c2ccccc12)Nc1ccc2c(c1)OCCO2	i	-23%	i	7%	112*	-3%
C#C[C@]1(O)CC[C@H]2[C@@H]3CCc4cc(O)ccc4[C@H]3CC[C@@]21C	.	-22%[53.3 µM]	.	.	34	11µM*!
Cc1oc2ncnc(N3CCCCC3)c2c1C(=O)Nc1cccc(Cl)c1C	i	-6%	i	2%	-30	89µM*
Cc1cccc(Oc2cnc(=O)[nH]c2)c1	.	7%	.	.	.	3%[57.5 µM]
O=c1[nH]nc2c3c(cccc13)NC(CN1Cc3ccccc3C1)=N2	.	.	.	.	.	22%
CCOC(=O)c1c(C)[nH]c(C)c1S(=O)(=O)N1CCC(C(=O)Nc2cc(C)ccn2)CC1	i	?	i	0%	-2	-6%
COc1ccc(NC(=O)c2ccco2)cc1NC(=O)COc1ccccc1Cl	i	8%	i	1%	64*	3%
Cc1ccc(CCNC(=O)CN2CCN(Cc3ccc(Cl)cc3)C2=O)cc1	i	-5%	i	-8%	60*	-3%
O=c1c2ccccc2nc2sc(NS(=O)(=O)c3ccc4c(c3)CCC4)nn12	.	.	.	.	.	-21%
CCOC(=O)C1=C(C)NC(C)=C(C(=O)OC)C1c1cccc([N+](=O)[O-])c1 (centres undefined)	.	-28%[53.3 µM]	.	.	-28	-3%[57.5 µM]
Cc1ccc(S(=O)(=O)Nc2ccc(C(=O)Nc3ncc(-c4ccccc4)s3)cc2)cc1	.	.	.	.	.	7%
N#Cc1ccnc(N2C(=O)CC[C@H]2C(=O)N(c2cncc(F)c2)C(C(=O)NC2CC(F)(F)C2)c2ccccc2Cl)c1 (some centres undefined)	.	.	.	.	.	6%
COc1ccc(CCNC(=O)c2c[nH]n3c(=O)c(Cc4ccccc4Cl)c(C)nc23)cc1OC	i	18µM*	i	-17%	22	-6%
SMILES	B2AR arrestin ag	FH mod	TSG101-PTAP inh	GALK inhibitor	GPR32 ag	NTMT1 inh
CC(C)(C)OC(=O)N[C@@H](Cc1ccc(O[S+](=O)([O-])c2cccnc2)cc1)C(=O)N1CCN(c2ccccc2)CC1	.	.	.	.	.	2%[57.5 µM]
COc1cccc(-c2cc(=O)c3ccccc3o2)c1N	.	-3%	.	.	-11	18%
Nc1ncnc2c1ncn2[C@H]1O[C@H](CO)[C@@H](O)[C@@H]1O	.	11%[162 µM]	.	.	.	?
Cc1ccccc1NC(=O)Cn1c(=O)n(CCCC(=O)NCc2ccc3c(c2)OCO3)c(=O)c2ccccc21	i	-2%	i	6%	-6	89µM*
CC1=C(/C=C/C(C)=C/C=C/C(C)=C/C(=O)Nc2ccc(O)cc2)C(C)(C)CCC1	.	-21%[53.3 µM]	.	.	84*!	11%
CC(C)C(=O)Nc1cccc(C(=O)Nc2nnc(CC(C)(C)C)s2)c1	i	-40%	i	0%	62*	-7%
CCCCNc1ncc2c(-c3ccc(CN4CCN(C)CC4)cc3)cn(C3CCC(O)CC3)c2n1 (centres undefined)	.	-4%	.	.	.	79µM*!
Cc1ccc(S(=O)(=O)c2nnn3c2nc(NCc2ccc(F)cc2)c2sccc23)cc1	i	-8%	i	-4%	-15	89µM*
COc1ccc(Cl)cc1NS(=O)(=O)c1ccc2c(c1)NC(=O)CC(=O)N2	i	-1%	i	0%	-5	1%
Cc1nc2ccccc2c(=O)n1-c1ccc(NC(=O)c2ccccc2[N+](=O)[O-])cc1	i	1%	i	2%	68*	14%
COc1ccc(CNS(=O)(=O)c2cc3c(cc2Cl)N(C(C)=O)CCO3)cc1	i	0%	35µM*	0%	4	-5%
CCc1ccc(NC(=O)Cn2c(=O)oc3cc(S(=O)(=O)NCc4ccccc4)ccc32)cc1	i	-1%	i	-3%	73*	3%
CCn1c(=O)cc(SCC(=O)NCCc2cccc(C)c2)c2ccccc21	i	-15%	i	-2%	97*	-7%
CC(C)C[C@H](N)c1nnc(SCc2ccc(Cl)cc2Cl)o1	i	-12%	i	8%	77*	-5%
CN(Cc1ccccc1)C(=O)C1CCN(Cc2cccc3ccccc23)CC1	.	.	.	.	.	-3%
CN1CCCN(C(=O)c2cccc(-c3ccc(/C=C4/C(=O)Nc5ccc(Cl)cc54)o3)c2)CC1	.	.	.	.	.	11µM*
CCC(=O)Nc1ccc2nc(SCCOc3ccc(C)cc3OC)sc2c1	i	-6%	i	-8%	93*	?
